The values below come from PubChem BioAssay (NCI).

Assay [1] can be described thus: NCI Yeast Anticancer Drug Screen. Data for the rad50 strain (AID 155).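 Note: 0% = growth of vehicle-only cultures of the same strain.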 The following applies: S. cerevisiae rad50 strain growth inhibition, stronger effect = higher value. A digest of the protocol:
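Relative growth inhibition (compound vs vehicle) was measured in yeast with a defined repair-gene alteration.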

Assay [2] is described as follows: NCI Yeast Anticancer Drug Screen. Data for the mec2-1 strain (AID 157). The following applies: S. cerevisiae mec2-1 strain, stronger effect = higher value. A digest of the protocol: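 Strain: mec2-1 (DNA repair/cell cycle alteration). Compound exposure, then growth measured; inhibition expressed relative to vehicle.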
Assay [3] is described as follows: NCI Yeast Anticancer Drug Screen. Data for the sgs1 mgt1 strain (AID 161).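 Note: 0% = growth of cultures given vehicle only.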 The following applies: S. cerevisiae sgs1 mgt1 strain, stronger effect = higher value. The method in brief: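 Mutant yeast exposed to compound; growth scored against vehicle-only wells.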
The nature of assay [4]: NCI Yeast Anticancer Drug Screen. Data for the cln2 rad14 strain (AID 165).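 Note: 0% = growth equal to vehicle treated cultures.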 The following applies: S. cerevisiae cln2 rad14 strain, stronger effect = higher value. The method in brief: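 Compounds are applied to the cln2 rad14 yeast strain, and growth is then compared with that of vehicle-treated cultures to give inhibition.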
The nature of assay [5]: NCI Yeast Anticancer Drug Screen. Data for the bub3 strain (AID 167). The following applies: S. cerevisiae bub3 mutant strain, stronger effect = higher value. A digest of the protocol:
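Screening used yeast with an engineered genetic alteration affecting cell cycle control. Compound-exposed cultures were compared with vehicle cultures, and reduced growth was taken as inhibition.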

Assay [6] can be described thus: NCI Yeast Anticancer Drug Screen. Data for the mlh1 rad18 strain (AID 175). The following applies: S. cerevisiae mlh1 rad18 strain growth inhibition, stronger effect = higher value. The method in brief: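 Read-out is yeast growth inhibition, calculated against vehicle-only controls. The compound was applied to a strain engineered with DNA damage repair alterations.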
Setting [7] is: at 5.0 µM (retest, dose inferred, filed as 0.5).
[8] abbreviates: at 50.0 µM (retest, dose inferred, filed as 5.0).

SMILES strings stand for the structures. Compounds without any hit were thinned out: in the full panel of roughly 79,000, 15% have a hit. Values without a mark were called inactive. Activity calls are given as the source filed them. Cut-off read from the data, not from the text of the source: active = growth inhibition above about 70%; inactive = the rest.

In the case of `Cc1cc(N(CCCl)CCCl)ccc1C=Nc1ccc(-c2csc(COc3ccccc3)n2)c(Cl)c1`, the growth inhibition in assay [1] (setting [7]) is 4%; in assay [1] (setting [8]), 93% (active); in assay [1] (at 50.0 µM) it was 94% (active); in assay [2] (setting [7]) it was -13%; in assay [2] (setting [8]) it was 90% (active); in assay [2] (at 50.0 µM) it was 95.6% (active). Besides, the growth inhibition in assay [3] (setting [7]) was 23%; in assay [3] (setting [8]), 95% (active); in assay [3] (at 50.0 µM) it was 95% (active); in assay [4] (setting [7]), -10%; in assay [4] (setting [8]), 94% (active); in assay [4] (at 50.0 µM), 89.1% (active). In addition, the growth inhibition in assay [5] (setting [7]) is 6%; in assay [5] (setting [8]) it was 91% (active); in assay [5] (at 50.0 µM) it was 90.3% (active); in assay [6] (setting [7]), 52%; in assay [6] (setting [8]), 94% (active); in assay [6] (at 50.0 µM), 94.5% (active).

Take `[CH3][Sn]([CH3])([Cl])[c]1cc[c]([Sn]([CH3])([CH3])[Cl])cc1`: the growth inhibition in assay [1] (setting [7]) was 26%; in assay [1] (setting [8]), 84% (active); in assay [1] (at 50.0 µM), 78% (active); in assay [2] (setting [7]) it was -1%; in assay [2] (setting [8]) it was 50%; in assay [2] (at 50.0 µM) it was 72.5% (active). For the same molecule, the growth inhibition in assay [3] (setting [7]) was 6%; in assay [3] (setting [8]), 80% (active); in assay [3] (at 50.0 µM), 85.5% (active); in assay [4] (setting [7]) it was 11%; in assay [4] (setting [8]), 63%; in assay [4] (at 50.0 µM) it was 77% (active). Also, the growth inhibition in assay [5] (setting [7]) is 10%; in assay [5] (setting [8]), 80% (active); in assay [5] (at 50.0 µM), 81.3% (active); in assay [6] (setting [7]), 20%; in assay [6] (setting [8]), 87% (active); in assay [6] (at 50.0 µM) it was 80.2% (active).

Turning to `CSc1ccc(NC(=O)C2c3[nH]c4ccccc4c3C3CCC(C(C)(C)C)CC3C2C(=O)O)cc1` (stereo unspecified), the growth inhibition in assay [1] (setting [7]) was 0%; in assay [1] (setting [8]), -4%; in assay [1] (at 50.0 µM) it was 16.8%; in assay [2] (setting [7]), -16%; in assay [2] (setting [8]) it was 10%; in assay [2] (at 50.0 µM) it was 1.95%. Also, the growth inhibition in assay [3] (setting [7]) was -4%; in assay [3] (setting [8]), 1%; in assay [3] (at 50.0 µM), 30.8%; in assay [4] (setting [7]) it was -19%; in assay [4] (setting [8]) it was 8%; in assay [4] (at 50.0 µM), 56.4%. In addition, the growth inhibition in assay [5] (setting [7]) is -8%; in assay [5] (setting [8]) it was 5%; in assay [5] (at 50.0 µM) it was 77.1% (active); in assay [6] (setting [7]), 11%; in assay [6] (setting [8]), 26%; in assay [6] (at 50.0 µM), 46%.

For `COC12[C@@H]3N[C@@H]3CN1C1=C(C(=O)C(NCCSSCCNC3=C(C)C(=O)C4=C(C3=O)C(COC(N)=O)[C@]3(OC)C5N[C@@H]5CN43)=C(C)C1=O)[C@@H]2COC(N)=O` (stereo partly specified), the growth inhibition in assay [1] (setting [7]) was 35%; in assay [1] (setting [8]) it was 73% (active); in assay [1] (at 50.0 µM), 63.1%; in assay [2] (setting [7]) it was 18%; in assay [2] (setting [8]), 82% (active); in assay [2] (at 50.0 µM), 49%. Besides, the growth inhibition was 41% in assay [3] (setting [7]); 74% (active) in assay [3] (setting [8]); 3.55% in assay [3] (at 50.0 µM); 19% in assay [4] (setting [7]); 53% in assay [4] (setting [8]); 39.4% in assay [4] (at 50.0 µM). The values for the growth inhibition in assay [6] (setting [7]), in assay [6] (setting [8]) and in assay [6] (at 50.0 µM) were 54%, 93% (active) and 79% (active), respectively.

As to `CCNc1ncc2ccccc2c1-c1ccc(N2CCN(CCCl)CC2)cc1`, the growth inhibition in assay [1] (setting [7]) was 15%; in assay [1] (setting [8]), 93% (active); in assay [1] (at 50.0 µM), 97.8% (active); in assay [2] (setting [7]), 13%; in assay [2] (setting [8]), 89% (active); in assay [2] (at 50.0 µM), 74% (active). For the same molecule, the growth inhibition is 11% in assay [3] (setting [7]); 97% (active) in assay [3] (setting [8]); 98.7% (active) in assay [3] (at 50.0 µM); 2% in assay [4] (setting [7]); 90% (active) in assay [4] (setting [8]); 93.5% (active) in assay [4] (at 50.0 µM). The growth inhibition in assay [5] (setting [7]) is 13%; in assay [5] (setting [8]) it was 95% (active); in assay [5] (at 50.0 µM) it was 97.2% (active); in assay [6] (setting [7]), 8%; in assay [6] (setting [8]), 97% (active); in assay [6] (at 50.0 µM) it was 98% (active).

On to `O=[N+]([O-])/C=C/c1cc2c(cc1Br)OCO2`, for which the growth inhibition is 78% (active) in assay [1] (setting [7]); 89% (active) in assay [1] (setting [8]); 98.5% (active) in assay [1] (at 50.0 µM); 53% in assay [2] (setting [7]); 89% (active) in assay [2] (setting [8]); 99.2% (active) in assay [2] (at 50.0 µM). The growth inhibition in assay [3] (setting [7]) is 73% (active); in assay [3] (setting [8]), 87% (active); in assay [3] (at 50.0 µM), 97.9% (active); in assay [4] (setting [7]) it was 26%; in assay [4] (setting [8]) it was 62%; in assay [4] (at 50.0 µM), 94.2% (active). Also, the growth inhibition in assay [5] (setting [7]) is 48%; in assay [5] (setting [8]), 89% (active); in assay [5] (at 50.0 µM), 82.5% (active); in assay [6] (setting [7]) it was 68%; in assay [6] (setting [8]), 88% (active); in assay [6] (at 50.0 µM), 98.5% (active).

`CCCCN(CCCC)CCc1ccc(OC(=O)c2ccc(N)cc2)cc1`: the growth inhibition in assay [1] (setting [7]) is 27%; in assay [1] (setting [8]), 76% (active); in assay [1] (at 50.0 µM), 82.5% (active); in assay [2] (setting [7]), 23%; in assay [2] (setting [8]) it was 80% (active); in assay [2] (at 50.0 µM), 70.7% (active). For the same molecule, the growth inhibition is 46% in assay [3] (setting [7]); 90% (active) in assay [3] (setting [8]); 91.2% (active) in assay [3] (at 50.0 µM); 42% in assay [4] (setting [7]); 73% (active) in assay [4] (setting [8]); 90.2% (active) in assay [4] (at 50.0 µM). The growth inhibition in assay [5] (setting [7]) is 50%; in assay [5] (setting [8]) it was 84% (active); in assay [5] (at 50.0 µM) it was 79% (active); in assay [6] (setting [7]), 32%; in assay [6] (setting [8]), 78% (active); in assay [6] (at 50.0 µM), 84.8% (active).

On to `CC[N+](C)(CC)CCNC(=O)C(O)(c1ccccc1)c1ccccc1`, for which the growth inhibition in assay [1] (setting [7]) was -8%; in assay [1] (setting [8]), 40%; in assay [1] (at 50.0 µM), 92.7% (active); in assay [2] (setting [7]), -13%; in assay [2] (setting [8]), 52%; in assay [2] (at 50.0 µM), 95.5% (active). For the same molecule, the growth inhibition was -6% in assay [3] (setting [7]); 36% in assay [3] (setting [8]); 96.5% (active) in assay [3] (at 50.0 µM); -2% in assay [4] (setting [7]); 35% in assay [4] (setting [8]); 93.2% (active) in assay [4] (at 50.0 µM). For the same molecule, the growth inhibition is -5% in assay [5] (setting [7]); 23% in assay [5] (setting [8]); 95.1% (active) in assay [5] (at 50.0 µM); -1% in assay [6] (setting [7]); 40% in assay [6] (setting [8]); 94.4% (active) in assay [6] (at 50.0 µM).
